3 compounds from ChEMBL document CHEMBL3988442, “University of Dundee, Small-Polar-MMV Screening Library” (2021) can be followed below.

The target in assay [1] is T1, Methionyl-tRNA synthetase, putative (Leishmania donovani (strain BPK282A1)) (UniProt E9BF75).
T1 sequence (whole entry): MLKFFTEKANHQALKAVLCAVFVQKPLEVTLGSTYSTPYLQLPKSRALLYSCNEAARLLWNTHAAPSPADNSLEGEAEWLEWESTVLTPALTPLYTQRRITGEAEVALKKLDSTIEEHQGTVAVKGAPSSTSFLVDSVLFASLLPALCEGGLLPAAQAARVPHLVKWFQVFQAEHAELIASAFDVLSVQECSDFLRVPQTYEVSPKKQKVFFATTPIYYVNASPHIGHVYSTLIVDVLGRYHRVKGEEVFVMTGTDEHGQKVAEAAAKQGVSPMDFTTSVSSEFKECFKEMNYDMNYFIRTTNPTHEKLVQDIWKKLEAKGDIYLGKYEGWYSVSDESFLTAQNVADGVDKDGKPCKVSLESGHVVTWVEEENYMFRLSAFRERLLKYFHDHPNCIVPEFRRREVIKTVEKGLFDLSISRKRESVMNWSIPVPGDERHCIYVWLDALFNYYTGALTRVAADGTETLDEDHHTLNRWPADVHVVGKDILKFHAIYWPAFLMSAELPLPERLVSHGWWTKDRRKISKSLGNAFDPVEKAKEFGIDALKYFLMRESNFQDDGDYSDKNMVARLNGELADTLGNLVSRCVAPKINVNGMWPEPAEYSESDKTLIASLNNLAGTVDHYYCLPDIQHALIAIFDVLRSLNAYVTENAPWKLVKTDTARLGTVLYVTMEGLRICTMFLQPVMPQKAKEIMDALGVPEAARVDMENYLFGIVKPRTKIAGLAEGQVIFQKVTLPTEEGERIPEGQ
The assay is described as follows: Leishmania donovani Methionine tRNA synthetase (LdMetRS):v7. Dose response assay. It counts as functional. More on the design: conc 80 nM, time 150 minutes.

Assay [2] concerns the target Protein translocase subunit SecA (Escherichia coli (strain K12)) (UniProt P10408). Kind of assay: Assay to Identify E. coli SecA ATPase Inhibitors. It counts as functional. More on the design: scale not given: direction of the effect not stated beside the values. Particulars: 30 µM.
The target of assay [3] is T2, Ubiquitin-activating enzyme e1, putative (Leishmania donovani (strain BPK282A1)) (UniProt E9BSI1).
T2 sequence (whole entry): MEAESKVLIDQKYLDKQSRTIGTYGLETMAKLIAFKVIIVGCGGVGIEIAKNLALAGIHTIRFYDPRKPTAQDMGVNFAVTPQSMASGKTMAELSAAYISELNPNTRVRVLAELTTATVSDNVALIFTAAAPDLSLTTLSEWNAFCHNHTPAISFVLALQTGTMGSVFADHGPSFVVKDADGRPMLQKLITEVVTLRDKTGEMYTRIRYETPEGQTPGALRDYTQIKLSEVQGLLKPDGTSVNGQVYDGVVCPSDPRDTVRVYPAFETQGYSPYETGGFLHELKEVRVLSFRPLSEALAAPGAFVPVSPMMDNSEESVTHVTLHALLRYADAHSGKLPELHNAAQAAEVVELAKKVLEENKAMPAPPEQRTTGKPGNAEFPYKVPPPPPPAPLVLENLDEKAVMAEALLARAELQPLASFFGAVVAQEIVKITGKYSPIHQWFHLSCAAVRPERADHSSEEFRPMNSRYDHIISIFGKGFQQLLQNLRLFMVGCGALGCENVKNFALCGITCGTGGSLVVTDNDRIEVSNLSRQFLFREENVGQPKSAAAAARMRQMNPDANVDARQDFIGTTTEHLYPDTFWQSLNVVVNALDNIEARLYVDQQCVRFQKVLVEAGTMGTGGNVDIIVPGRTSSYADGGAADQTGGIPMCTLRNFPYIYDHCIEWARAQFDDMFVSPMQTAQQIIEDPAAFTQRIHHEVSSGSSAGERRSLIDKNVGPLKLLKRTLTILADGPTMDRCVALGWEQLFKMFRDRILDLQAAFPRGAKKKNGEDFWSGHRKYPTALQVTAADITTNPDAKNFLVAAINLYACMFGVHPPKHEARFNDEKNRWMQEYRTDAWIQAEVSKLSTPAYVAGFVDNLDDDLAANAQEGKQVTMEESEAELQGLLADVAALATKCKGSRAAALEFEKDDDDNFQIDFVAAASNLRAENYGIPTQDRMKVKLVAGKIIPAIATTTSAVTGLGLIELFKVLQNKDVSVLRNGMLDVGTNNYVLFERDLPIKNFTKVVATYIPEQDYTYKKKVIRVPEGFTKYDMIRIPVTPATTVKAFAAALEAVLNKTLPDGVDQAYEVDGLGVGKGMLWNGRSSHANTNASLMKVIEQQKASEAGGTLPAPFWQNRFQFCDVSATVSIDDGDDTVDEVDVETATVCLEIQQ
The assay is described as follows: Leishmania donovani Ubiquitin Activating Enzyme (LdE1). More on the design: scale not given: direction of the effect not stated beside the values. The note with it: 30 µM. The class given is functional.

For assay [4], the target named is T3, Aspartate--tRNA(Asp/Asn) ligase (Mycobacterium tuberculosis (strain ATCC 25618 / H37Rv)) (UniProt P9WFW3). Further: in the data most compounds retested in dose-response had high values.
T3 sequence (whole entry): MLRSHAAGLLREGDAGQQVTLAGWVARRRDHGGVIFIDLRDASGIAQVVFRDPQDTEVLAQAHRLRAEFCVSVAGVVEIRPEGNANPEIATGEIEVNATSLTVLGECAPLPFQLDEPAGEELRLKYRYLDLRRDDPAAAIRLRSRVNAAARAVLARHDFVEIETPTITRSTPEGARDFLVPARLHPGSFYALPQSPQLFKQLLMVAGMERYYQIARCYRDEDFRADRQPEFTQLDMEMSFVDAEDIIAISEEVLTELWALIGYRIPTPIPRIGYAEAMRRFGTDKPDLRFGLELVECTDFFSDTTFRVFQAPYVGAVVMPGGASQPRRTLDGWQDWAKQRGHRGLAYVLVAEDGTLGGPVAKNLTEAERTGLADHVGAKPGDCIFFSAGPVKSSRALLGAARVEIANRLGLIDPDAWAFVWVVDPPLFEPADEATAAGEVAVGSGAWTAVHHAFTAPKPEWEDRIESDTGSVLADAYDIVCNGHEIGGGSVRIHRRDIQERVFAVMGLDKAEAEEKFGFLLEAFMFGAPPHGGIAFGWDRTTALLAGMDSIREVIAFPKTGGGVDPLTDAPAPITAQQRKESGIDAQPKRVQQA
The assay is described as follows: Assay for Asp RNA synthetase-1 from Mycobacterium tuberculosis. The class given is functional. Details: scale not given: direction of the effect not stated beside the values. The note with it: 30 µM.

Assay [5] deals with AMP-activated protein kinase, AMPK (Homo sapiens) (UniProt P54646+O43741+P54619+Q9UGJ0+Q9Y478+Q13131+Q9UGI9). The assay is described as follows: AMP-dependent Kinase enzyme assay. An in vitro enzyme assay that detects ADP turnover that is directly proportional to AMPK activity. This uses naive AMPK that is activated during the assay with MK-8722. Details: scale not given: direction of the effect not stated beside the values. The note with it: 30 µM. It counts as functional.

Assay [6] deals with Sialic acid-binding Ig-like lectin 9 (Homo sapiens) (UniProt Q9Y336). Kind of assay: Hs-Siglec9 ALPHAscreen SOP 20170721. The note with it: 10 µM. More on the design: scale not given: direction of the effect not stated beside the values. On the technique in general: Alpha assays give light when donor and acceptor beads are brought close together.
Assay [7] has as its system Trypanosoma cruzi. Kind of assay: Trypanosoma cruzi phosphomannomutase and mannose-1-phosphate guanylyltransferase assay. The class given is functional. Details: scale not given: direction of the effect not stated beside the values. Particulars: 10 µM.
For assay [8], the target named is T4, Arginase-2, mitochondrial (Homo sapiens) (UniProt P78540).
T4 sequence (whole entry): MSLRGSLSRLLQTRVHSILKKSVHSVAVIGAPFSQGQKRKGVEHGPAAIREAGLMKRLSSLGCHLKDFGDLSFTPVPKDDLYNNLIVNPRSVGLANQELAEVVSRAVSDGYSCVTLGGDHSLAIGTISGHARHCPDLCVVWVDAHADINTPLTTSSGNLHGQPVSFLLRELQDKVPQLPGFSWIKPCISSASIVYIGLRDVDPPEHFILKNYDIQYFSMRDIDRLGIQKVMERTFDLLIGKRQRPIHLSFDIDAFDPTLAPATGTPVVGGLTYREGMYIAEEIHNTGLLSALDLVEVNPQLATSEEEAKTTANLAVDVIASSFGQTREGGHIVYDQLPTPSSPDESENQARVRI
The assay is described as follows: in vitro enzyme assay to detect the production of urea directly proportional to the activity of Arginase II. The class given is functional. Details: scale not given: in the data most compounds retested in dose-response had high values. The note with it: 33.3 µM.

In assay [9] the target is T5, Proteasome subunit beta (Trypanosoma cruzi) (UniProt O96673).
T5 sequence (whole entry): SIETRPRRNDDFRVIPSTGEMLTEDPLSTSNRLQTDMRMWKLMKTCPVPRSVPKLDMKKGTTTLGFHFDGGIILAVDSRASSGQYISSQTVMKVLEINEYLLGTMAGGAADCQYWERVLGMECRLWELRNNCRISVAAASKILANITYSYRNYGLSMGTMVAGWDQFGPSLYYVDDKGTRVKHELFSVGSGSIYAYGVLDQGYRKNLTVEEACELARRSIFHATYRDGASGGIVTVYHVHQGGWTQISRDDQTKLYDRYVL
Kind of assay: Trypanosoma cruzi proteasome chymotrypsin-like activity (TcProtChymo) assay. The class given is functional. Details: scale not given: in the data most compounds retested in dose-response had high values. Particulars: 9.37 µM.

Assay [10] is filed under the species Homo sapiens. Kind of assay: To identify inhibition of the IFN signalling (Jak-Stat) pathway via expression of an eGFP reporter gene under the control of an IFN-stimulated response element (ISRE) containing MxA promoter. The class given is functional. More on the design: scale not given: direction of the effect not stated beside the values. Particulars: 30 µM. (In general: In a reporter assay the amount or activity of a reporter protein is the signal.)

Assay [11] addresses Shiga toxin 2 (Escherichia coli O157:H7) (UniProt P09385+P09386). Kind of assay: E. coli 0.157:H7 Shiga Toxin SOP - stx2 screening assay. The class given is functional. Details: scale not given: direction of the effect not stated beside the values. The note with it: 30 µM.
In assay [12] the target is T6, Tyrosyl-tRNA synthetase, putative (Trypanosoma cruzi (strain CL Brener)) (UniProt Q4DSP6).
T6 sequence (whole entry): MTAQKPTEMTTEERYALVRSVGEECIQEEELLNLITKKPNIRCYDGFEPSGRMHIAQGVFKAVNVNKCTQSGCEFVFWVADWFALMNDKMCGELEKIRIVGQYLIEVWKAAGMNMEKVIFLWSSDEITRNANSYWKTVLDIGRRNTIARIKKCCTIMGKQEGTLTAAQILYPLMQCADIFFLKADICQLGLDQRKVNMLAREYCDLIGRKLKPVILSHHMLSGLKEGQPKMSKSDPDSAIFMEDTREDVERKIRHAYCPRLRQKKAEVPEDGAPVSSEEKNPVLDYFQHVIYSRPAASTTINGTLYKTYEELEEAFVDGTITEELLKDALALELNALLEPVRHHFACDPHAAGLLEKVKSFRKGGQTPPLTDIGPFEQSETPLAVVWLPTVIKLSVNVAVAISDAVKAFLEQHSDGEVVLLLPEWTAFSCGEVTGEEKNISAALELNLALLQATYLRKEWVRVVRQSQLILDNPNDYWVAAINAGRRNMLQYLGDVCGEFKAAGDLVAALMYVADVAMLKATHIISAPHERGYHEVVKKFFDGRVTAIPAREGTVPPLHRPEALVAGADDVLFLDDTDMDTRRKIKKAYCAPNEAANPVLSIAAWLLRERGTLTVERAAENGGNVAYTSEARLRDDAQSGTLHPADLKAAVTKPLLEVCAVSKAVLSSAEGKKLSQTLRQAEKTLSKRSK
The assay is described as follows: Trypanosoma cruzi tyrosyl tRNA synthetase (TcYRS) _High Tyrosine SOP. The class given is functional. Details: scale not given: in the data most compounds retested in dose-response had high values. The note with it: 30 µM.

The target of assay [13] is T6, Tyrosyl-tRNA synthetase, putative (Trypanosoma cruzi (strain CL Brener)). Kind of assay: Trypanosoma cruzi tyrosyl tRNA synthetase (TcYRS) SOP. The class given is functional. Details: scale not given: direction of the effect not stated beside the values. Particulars: 30 µM.
Assay [14] deals with Chromo domain-containing protein 1 (Saccharomyces cerevisiae (strain ATCC 204508 / S288c) (Baker's yeast)) (UniProt P32657). Kind of assay: ScCHD-1 Enzyme Inhibition Assay. The class given is functional. The note with it: 30 µM. More on the design: scale not given: in the data most compounds retested in dose-response had high values.

For some of these results: Potency and affinity values are given separately.

Sequence of Chromo domain-containing protein 1 (Saccharomyces cerevisiae (strain ATCC 204508 / S288c) (Baker's yeast)) (P32657 whole entry, the tested form may be a part): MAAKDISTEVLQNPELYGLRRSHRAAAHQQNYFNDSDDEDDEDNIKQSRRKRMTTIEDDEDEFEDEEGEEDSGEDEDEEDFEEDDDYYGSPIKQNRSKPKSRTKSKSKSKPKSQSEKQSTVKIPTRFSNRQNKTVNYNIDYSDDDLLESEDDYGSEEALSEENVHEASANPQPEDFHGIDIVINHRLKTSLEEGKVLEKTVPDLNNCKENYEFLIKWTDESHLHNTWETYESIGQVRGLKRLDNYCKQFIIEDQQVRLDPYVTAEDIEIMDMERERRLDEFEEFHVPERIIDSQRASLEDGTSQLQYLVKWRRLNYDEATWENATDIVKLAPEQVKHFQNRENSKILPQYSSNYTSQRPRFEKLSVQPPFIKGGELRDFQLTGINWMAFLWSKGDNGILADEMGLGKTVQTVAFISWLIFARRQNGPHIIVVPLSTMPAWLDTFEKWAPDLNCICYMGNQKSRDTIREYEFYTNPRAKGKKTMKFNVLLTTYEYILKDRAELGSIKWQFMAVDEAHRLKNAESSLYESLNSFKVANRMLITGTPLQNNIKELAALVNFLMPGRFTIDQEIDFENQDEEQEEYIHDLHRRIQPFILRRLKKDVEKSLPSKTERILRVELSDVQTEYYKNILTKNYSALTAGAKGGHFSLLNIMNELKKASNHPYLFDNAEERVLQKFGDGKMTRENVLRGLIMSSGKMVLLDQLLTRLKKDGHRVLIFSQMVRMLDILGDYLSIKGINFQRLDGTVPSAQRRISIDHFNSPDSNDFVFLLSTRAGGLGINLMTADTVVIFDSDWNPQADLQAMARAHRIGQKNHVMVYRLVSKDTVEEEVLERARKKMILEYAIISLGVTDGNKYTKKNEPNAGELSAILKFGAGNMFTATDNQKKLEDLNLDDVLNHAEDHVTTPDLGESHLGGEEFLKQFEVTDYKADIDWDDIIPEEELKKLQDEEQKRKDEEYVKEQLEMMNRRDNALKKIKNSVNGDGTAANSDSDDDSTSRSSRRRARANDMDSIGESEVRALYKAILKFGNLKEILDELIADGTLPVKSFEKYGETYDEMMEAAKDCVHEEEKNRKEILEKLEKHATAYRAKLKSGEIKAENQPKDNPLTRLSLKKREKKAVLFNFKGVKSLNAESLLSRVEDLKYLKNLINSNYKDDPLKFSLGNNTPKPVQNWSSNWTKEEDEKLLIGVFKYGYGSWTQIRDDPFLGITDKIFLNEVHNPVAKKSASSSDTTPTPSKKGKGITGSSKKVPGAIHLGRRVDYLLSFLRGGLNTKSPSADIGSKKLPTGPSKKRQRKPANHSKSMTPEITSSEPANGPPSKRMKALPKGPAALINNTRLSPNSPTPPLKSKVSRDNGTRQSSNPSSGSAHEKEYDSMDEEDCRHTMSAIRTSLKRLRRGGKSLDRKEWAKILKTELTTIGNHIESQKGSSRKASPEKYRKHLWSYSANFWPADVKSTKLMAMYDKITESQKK
Sequence of Protein translocase subunit SecA (Escherichia coli (strain K12)) (P10408 whole entry): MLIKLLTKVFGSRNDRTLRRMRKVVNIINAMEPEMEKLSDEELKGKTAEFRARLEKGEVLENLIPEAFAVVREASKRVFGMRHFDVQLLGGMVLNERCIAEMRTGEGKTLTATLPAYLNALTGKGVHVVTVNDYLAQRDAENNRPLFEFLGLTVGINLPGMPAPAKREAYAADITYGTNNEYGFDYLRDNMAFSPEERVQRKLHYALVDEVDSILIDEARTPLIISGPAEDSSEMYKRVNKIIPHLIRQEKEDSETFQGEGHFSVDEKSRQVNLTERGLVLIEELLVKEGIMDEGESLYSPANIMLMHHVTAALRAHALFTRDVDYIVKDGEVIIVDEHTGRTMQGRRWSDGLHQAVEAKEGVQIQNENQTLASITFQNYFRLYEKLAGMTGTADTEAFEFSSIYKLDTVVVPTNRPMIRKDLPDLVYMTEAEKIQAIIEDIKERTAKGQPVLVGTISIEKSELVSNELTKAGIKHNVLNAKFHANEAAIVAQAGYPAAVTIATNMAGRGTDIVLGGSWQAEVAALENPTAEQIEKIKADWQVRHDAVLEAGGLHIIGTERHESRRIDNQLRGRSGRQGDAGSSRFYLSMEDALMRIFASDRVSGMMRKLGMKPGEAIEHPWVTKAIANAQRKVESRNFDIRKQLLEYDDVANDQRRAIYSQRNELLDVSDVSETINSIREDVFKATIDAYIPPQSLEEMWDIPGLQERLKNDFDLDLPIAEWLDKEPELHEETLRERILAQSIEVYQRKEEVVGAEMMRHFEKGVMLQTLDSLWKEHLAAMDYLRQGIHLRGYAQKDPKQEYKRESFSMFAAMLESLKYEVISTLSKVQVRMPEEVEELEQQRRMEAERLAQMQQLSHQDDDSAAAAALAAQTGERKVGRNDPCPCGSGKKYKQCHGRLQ
Sequence of Sialic acid-binding Ig-like lectin 9 (Homo sapiens) (Q9Y336 whole entry): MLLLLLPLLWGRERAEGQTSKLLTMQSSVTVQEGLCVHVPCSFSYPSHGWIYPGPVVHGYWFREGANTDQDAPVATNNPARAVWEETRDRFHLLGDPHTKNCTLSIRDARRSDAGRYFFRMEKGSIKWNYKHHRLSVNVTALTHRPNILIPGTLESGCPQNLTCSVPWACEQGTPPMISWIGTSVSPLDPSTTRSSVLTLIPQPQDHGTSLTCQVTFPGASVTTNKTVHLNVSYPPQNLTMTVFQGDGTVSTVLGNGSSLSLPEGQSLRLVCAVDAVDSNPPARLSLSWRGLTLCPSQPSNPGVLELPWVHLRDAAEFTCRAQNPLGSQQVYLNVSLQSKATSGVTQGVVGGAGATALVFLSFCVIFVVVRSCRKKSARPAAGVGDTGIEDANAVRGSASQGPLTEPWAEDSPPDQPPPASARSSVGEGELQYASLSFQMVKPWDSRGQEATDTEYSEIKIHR

As for `Oc1ccc(Cl)cc1Cl`, the PXC50 in assay [1] (MAX_EFFECT 9.315589354) and in assay [1] (MAX_EFFECT 10.1511879) was < 3 throughout.
`CN(C)c1nccc(N2CCO[C@H]3CN(Cc4ccsc4)C[C@H]32)n1`: the Percent Effect in [2] was -0.682%; in [3], 8.22%; in [4], -1.5%; in [5], 2.33%; in assay [6], 8.35%; in [7] it was 1.59%. The Percent Effect was -0.399% in assay [8]; 19.9% in [9]; 2.38% in assay [10]; -97.8% in assay [11]; 8.33% in [12]; 13.6% in assay [13]. For the same compound, the Percent Effect in [14] was -5.92%.
As for `CCn1cc(CN2CCCN(C(=O)Cc3ccc(C)nc3)CC2)cn1`, the Percent Effect in assay [2] was -6.08%; in assay [3], 10.4%; in assay [4] it was -1.87%; in assay [5], 0.798%; in [6] it was 5.82%; in [7], 6.76%. Besides, the Percent Effect in assay [8] was -3.58%; in assay [9] it was 5.09%; in assay [10] it was -17.1%; in assay [11], 1.69%; in assay [12] it was -1.91%; in assay [13], 9.41%. Also, in [14], the Percent Effect was -14.6%.
